In PubChem BioAssay AID485317 (Broad Institute, 2010):
The whole screen tested about 290,000 compounds, of which about 11,000 (3.8%) were called active.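 Rule for the calls: active = mean replicate inhibition above about 79%, with every replicate also reaching it (limit read from the data); inconclusive = only one of the two criteria met; inactive = mean below limit and not every replicate reaching it.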 Only a selection was taken, and actives are over-represented in it overall.

target: FAD-linked sulfhydryl oxidase ALR (Homo sapiens) (UniProt P55789); assay: inhibitors of human ALR sulfhydryl oxidase, primary screen, biochemical, H2O2 detection, HRP-luminol luminescence, single point (AID 485317); conditions: purified ALR, DTT oxidation, hits give high values, concentration not given here
Sequence (P55789 whole entry, looked up): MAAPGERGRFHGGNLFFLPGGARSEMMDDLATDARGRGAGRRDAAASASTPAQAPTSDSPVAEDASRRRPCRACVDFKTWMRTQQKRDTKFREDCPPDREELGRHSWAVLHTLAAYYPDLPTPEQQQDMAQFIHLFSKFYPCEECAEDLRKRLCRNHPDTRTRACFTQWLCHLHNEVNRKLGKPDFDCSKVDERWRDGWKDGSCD

inhibition, inactive:
CC1(C)C2CC[C@]3(C)C(CC=C4[C@@H]5C[C@@](C)(CO)CC[C@]5(C(=O)O)CC[C@]43C)[C@@]2(C)CC[C@@H]1O (stereo partly drawn) -8.21%, CCn1nc(C(=O)Nc2ccc(N3CCOCC3)cc2)c2ccccc2c1=O -11.2%, COc1ccc2c(CC(=O)NNC(=O)c3ccccc3F)coc2c1 -9.32%, CCC1CCC/C1=N\NC(=O)c1ccc(Cl)cc1 (stereo not drawn) -14.7%, CCCC(CNC(=O)COC(=O)C1=NNC(=O)CC1)c1ccc(Cl)cc1Cl (stereo not drawn) 0.0724%, CCN(CC(=O)Nc1cc(Cl)ccc1C)C(=O)Cn1c(=O)cnc2ccccc21 0.937%, CC1CCCCC12NC(=O)N(CC(=O)N1CCN(c3ccccc3)CC1)C2=O (stereo not drawn) 33.6%, CCOC(=O)Cc1ncccc1C(=O)Nc1ccc(OC)cc1 10.7%, Cc1ccc(S(=O)(=O)NC(C)C(=O)NCc2ccc(Cl)cc2)cc1 (stereo not drawn) 10.6%, Cc1ccnc(N2CCCC(C(=O)NC3CC3)C2)n1 (stereo not drawn) 1.74%, CCOc1ncccc1C(=O)OCC(=O)Nc1cccc(S(=O)(=O)N2CCCCCC2)c1 0.144%, O=C(c1cc(-c2ccco2)nc2ccccc12)N(Cc1nnc(-c2ccc(Cl)cc2)o1)C1CC1 2.44%, O=C(CN1CCN(c2ccccc2O)CC1)NC(=O)NCc1ccccc1 13.1%, COc1cc(NC(=O)c2[nH]cnc2C(N)=O)cc(C(=O)Nc2cccc(C(F)(F)F)c2)c1 -4.54%, CSc1ncccc1C(=O)Nc1nc2ccc(F)cc2s1 -2.85%, O=C(Nc1c2c(nc3ccccc13)CCCC2)c1ccccc1Br -5.44%, O=C(c1ccc(NS(=O)(=O)c2ccc3[nH]c(=O)[nH]c3c2)cc1)N1CCCCC1 0.0938%, CCN(CC(=O)NCc1ccc(F)cc1)S(=O)(=O)c1ccc(Cl)s1 -4.96%, O=C(CN1CCN(c2ccccn2)CC1)Nc1ccc(Br)cc1 -8.03%, COC(=O)N/N=C/c1ccc(/C=N/NC(=O)OC)cc1 -1.28%, Cn1cccc1C(=O)NNC(=O)COc1ccc(Br)cc1 -4.16%, COCCCN(C(=O)CSCc1ccc(C)cc1)c1c(N)n(Cc2ccccc2)c(=O)[nH]c1=O 46.2%, CCOC(=O)CSc1nc2ccc(C)cc2[nH]1 -3.78%, Cc1ccc(N2C(=O)SC(N(CC(=O)O)c3ccc(C)cc3)C2=O)cc1 (stereo not drawn) 0.583%, CC(C)n1c(=S)[nH]c2cc(C(F)(F)F)ccc21 25.9%, CSc1ncccc1C(=O)Nc1ccc2c(c1)OCO2 -7.77%, Cc1ccc(-c2cc(C(=O)N/N=C/C=C/c3ccccc3)n[nH]2)o1 -7.61%, C=CC[C@@H](CC(=O)N[C@@H](CO)Cc1ccccc1)C(=O)NCCOC(=O)[C@@H](CC=C)CC(=O)OC(C)(C)C 0.56%, COc1ccccc1-c1oc2ccccc2c1C#CCCCCO -1.62%, CCn1c2ccccc2c2cc(NC(=O)C/C(C)=N/NC(=O)c3ccccc3N)ccc21 -1.26%, COc1cccc2sc3cc(NCC[C@@H]4CCCN4C)ccc3c(=O)c12 -1.66%, O=C(Nc1ccn(Cc2ccccc2F)n1)c1ccc(COc2ccc(Cl)cc2Cl)o1 -9.12%, Cc1ccc(S(=O)(=O)N2CCN(C(=O)COC(=O)CNC(=O)c3ccc(C(C)(C)C)cc3)CC2)c(C)c1 -8.74%, Nc1cccc(CCc2nc3ccccc3[nH]2)c1 1.01%, CS(=O)(=O)c1ccc(C(=O)OCC(=O)NNC(=O)COc2ccc(Cl)cc2)cc1 -1.94%, CC(C)(C)OC(=O)C[C@@H]1C/C=C\C[C@@H](CC(=O)N[C@H](CO)Cc2ccccc2)C(=O)NCCOC1=O 1.41%, O=C(N/N=C\c1ccc(Br)cc1)c1ccc(Cn2cccn2)o1 0.182%, O=C1N=C(N2CCCC2)S/C1=C\c1cccc(Br)c1 8.82%, Cc1ccc(C(=O)OCC(=O)N2CCCCCC2)cc1S(=O)(=O)N1CCOCC1 -22.6%, CC(C)Cn1c(N)c(C(=O)COC(=O)C2CCCN2C(=O)c2cccs2)c(=O)n(C)c1=O (stereo not drawn) -23.1%, CCOc1ccc(CCNC(=O)COC(=O)c2c(OC)cccc2OC)cc1OCC -5.28%, Cc1ccc(C)c(-n2c(SCC(=O)O)nc3sc4c(c3c2=O)CCCC4)c1 4.79%, C[C@]12CC[C@H](O)CC1=CCC1C2CC[C@@]2(C)C1CC[C@@H]2NC(=O)CCC(=O)O (stereo partly drawn) -3.02%, O=C(CN1CCC(O)(c2ccccc2)CC1)Nc1ccc2c(c1)OCCO2 -15.8%, COc1cc(-c2n[nH]c(=S)n2Cc2ccccc2)cc(OC)c1OC 68.8%, C=CCC(NCc1ccco1)c1ccc(OC)cc1 (stereo not drawn) 1.8%, CN(CC(=O)Nc1c(Cl)cccc1Cl)C(=O)CC1OC(=O)c2ccccc21 (stereo not drawn) 1.28%, Cc1ccc(NC(=O)CSCC(=O)NC2CCCCC2)cc1 -3.3%, COc1ccccc1C1=CC(=O)C[C@H](c2ccc(F)cc2)C1 -1.43%, CC1CCc2sc(C(=O)NCC(c3ccco3)N3CCCCC3)cc2C1 (stereo not drawn) -3.3%, O=C1CCCCN1CCCC(=O)N1CCCC(Nc2ccc(F)cc2)C1 (stereo not drawn) 17.9%, COc1ccc2cc(C3=CC(=O)C[C@H](c4ccc5c(c4)OCO5)C3)ccc2c1 0.243%, O=C(COC(=O)Cc1ccccc1F)NNC(=O)c1ccc(Cl)cc1 0.881%, CC(Sc1nn(-c2ccc(Cl)cc2)c(=S)s1)C(=O)NCC1CCCO1 (stereo not drawn) -12.1%, O=C(Nc1ccc(C(=O)N2CCOCC2)cc1)Nc1cccc(C(F)(F)F)c1 -2.29%, Nc1ccccc1/C=N\N=C/c1ccccc1N -2.8%, NC1=NC(c2ccc([N+](=O)[O-])cc2)N(c2ccc(F)cc2)C(N)=N1 (stereo not drawn) -1.48%, O=C(CSc1nnc(Nc2ccccc2F)s1)NC1CCCC1 -1.36%, COc1ccccc1CNC(=O)c1ccc(Cl)c(S(=O)(=O)N2CCCC2)c1 -3.23%, Cc1cccc(C(=O)Nc2ccc3c(c2)C(=O)N(CC(C)C)C3=O)c1 -20.8%, CC(C)(C)Nc1c(N)c(=O)oc2ccccc12 72.1%, O=C(NNc1ncnc2c1cnn2-c1ccccc1)c1ccco1 -5.39%, COc1ccc(OCC(=O)N2CCN(C(=O)c3cccs3)CC2)cc1 -3.05%, O=C(Nc1ccc2nc3n(c(=O)c2c1)CCCC3)c1ccc(Cl)nc1 0.685%, CN(CC(=O)Nc1ccc(OC(F)F)cc1)S(=O)(=O)/C=C/c1ccccc1 0.776%, CC1CCCCC12NC(=O)N(CC(=O)OCc1c(F)cccc1Cl)C2=O (stereo not drawn) 25.1%, Cc1cc(=O)[nH]c(SCc2ccc(Cl)cc2)n1 -9.56%, COC(=O)[C@@]12CCCN1[C@H](c1ccc(-c3ccc(F)cc3)c(OC)c1)[C@H]1C(=O)N(C)C(=O)[C@H]12 -0.553%, Cc1csc(NC(=O)c2ccc(C)s2)n1 27.4%, NC(=O)CSc1nnc(NC(=O)c2ccc3ccccc3c2)s1 -2.49%, O=C(NCC1(N2CCCCC2)CCCCC1)c1ccc(NS(=O)(=O)c2ccc(F)cc2)cc1 7.5%, O=C(c1ccc(Cl)nc1)N1CCN(S(=O)(=O)c2ccc3c(c2)OCCO3)CC1 0.752%

inhibition, active:
COc1cccc(-c2nc(CS(=O)CC(=O)NCc3ccc(F)cc3)c(C)o2)c1 (stereo not drawn) 98.8%, CCN(CCCNC(=O)c1ccc2c(c1)NC(=O)CN2C)c1cccc(C)c1 94.3%, Clc1ccc2nc(CSc3ccccc3)cn2c1 98.9%, CCOc1ccccc1NC(=O)CCc1ccc(C)o1 99.7%, O=C(/C=C/c1cccc([N+](=O)[O-])c1)NCCSCc1ccco1 98.5%, COc1ccc(/C=C2/SC(=O)N(CCCCCC(=O)Nc3ccccc3C(=O)O)C2=S)cc1 98.9%, O=C(CSc1nc2ccc(Nc3nc(N4CCOCC4)nc(N4CCOCC4)n3)cc2s1)NCc1ccco1 98.7%, CCCCNC(=O)N(O)C1N(/N=C/c2ccc(N(C)C)cc2)C(=S)SC1(C)C (stereo not drawn) 98.8%, O=C(c1c(Cl)cccc1Cl)N1CCN(c2cccc3[nH]ccc23)CC1 98.9%, Cc1ccc(C2C3=C(Nc4[nH]n(-c5ccccc5)c(=O)c42)c2ccccc2C3=O)cc1 (stereo not drawn) 87.2%, CC(C)NC(=O)NC(=O)COC(=O)c1ccc(NC(=O)CC#N)cc1 98.6%, Cc1cc(C)cc(C(=O)NC2C(=O)N3C(C(=O)O)=C(CSc4nnc(C)s4)CSC23)c1 (stereo not drawn) 98%, CC(C(=O)NC1CCS(=O)(=O)C1)N1C(=O)/C(=C/c2ccc(Cl)cc2)SC1=S (stereo not drawn) 98.5%, CCN(CC)c1ccc(C2C3CCCCC3(O)CCN2CC(=O)Nc2ccccc2)cc1 (stereo not drawn) 97.5%, COc1ccc(N2C(=O)CC(Sc3n[nH]c(-c4ccc(C)cc4)n3)C2=O)cc1 (stereo not drawn) 98.9%, COC(=O)c1ccc(COc2ccc(/C=C/C(=O)c3ccc(OC)c(CSCC(=O)O)c3)cc2OC)cc1 99.4%
